The results in this text go back to PubChem BioAssay (NCI).

Where “and” joins values, the source holds several entries; their conditions need not be identical. Equal entries are not always repeated. About 83,000 compounds went through this panel and 20% of them were active in at least one assay; those are over-represented in the sample as a whole.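 Step 1: grow cells in 96-well plates. Step 2: add test compound at a single concentration. Step 3: incubate 48 h. Step 4: record percent growth.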 Calls of active or inactive are those of the source. The calls were made as follows: active = growth percent below 10; inactive = the rest.

Holding throughout (assay): NCI-60 one-dose screen, 48 h (100 = growth as untreated, 0 = no growth, -100 = all killed)
Settings in all cases: 10 µM unless noted

Experiment [1] has as its system HCT-15 colon.
In experiment [2] the test system is HT29 colon.
The test system of experiment [3] is SNB-75 CNS.
Experiment [4] deals with SNB-19 CNS.
Experiment [5] has as its system U251 CNS.
Experiment [6] deals with PC-3 prostate.
Experiment [7] deals with SK-MEL-5 melanoma.
Experiment [8] relates to UACC-62 melanoma.
In experiment [9] the test system is LOX IMVI melanoma.
The test system of experiment [10] is SK-MEL-28 melanoma.
For experiment [11], the system named is SK-MEL-2 melanoma.
The subject of experiment [12] is EKVX NSCLC.
Experiment [13] relates to SN12C renal.
The subject of experiment [14] is UO-31 renal.
The test system of experiment [15] is TK-10 renal.
The test system of experiment [16] is ACHN renal.
Experiment [17] deals with CAKI-1 renal.
The test system of experiment [18] is A498 renal.
Experiment [19] relates to HL-60(TB) leukemia.
For experiment [20], the system named is CCRF-CEM leukemia.

`Nc1ccc2c(c1)Cc1cc(N)ccc1-2`: the growth in [1] is 85.3% (inactive); in experiment [2], 98.8% (inactive); in experiment [3], 74% (inactive); in experiment [4], 103% (inactive); in [5], 94.9% (inactive); in experiment [6], 84.9% (inactive). The growth in experiment [7] was 95.8% (inactive); in experiment [8], 96% (inactive); in experiment [9], 105% (inactive); in experiment [10] it was 92.6% (inactive); in experiment [11] it was 89.9% (inactive); in experiment [12] it was 61.2% (inactive). Moreover, the growth in [13] was 90.5% (inactive); in experiment [14], 62.6% (inactive); in experiment [15], 106% (inactive); in experiment [16], 97% (inactive); in [17] it was 86.4% (inactive); in experiment [18], 84.9% (inactive). In addition, the growth was 100% (inactive) in experiment [19] and 60.1% (inactive) in [20].

For the compound `Oc1ccc(O)c(Cl)c1`, the growth in experiment [1] is 96.4% (inactive) and 110% (inactive); in experiment [2], 103% (inactive) and 107% (inactive); in [3], 72.2% (inactive) and 85.8% (inactive); in [4], 111% (inactive); in experiment [5] it was 94.6% (inactive) and 101% (inactive); in [6], 84.3% (inactive) and 94.2% (inactive). Besides, the growth in experiment [7] is 91.3% (inactive) and 95.2% (inactive); in experiment [8] it was 93.9% (inactive) and 101% (inactive); in experiment [9], 94.4% (inactive) and 93.9% (inactive); in experiment [10] it was 115% (inactive) and 122% (inactive); in [11], 102% (inactive); in experiment [12] it was 112% (inactive). For the same compound, the growth is 89.7% (inactive) and 99.6% (inactive) in experiment [13]; 56.6% (inactive) and 75.2% (inactive) in experiment [14]; 124% (inactive) and 110% (inactive) in [15]; 95.9% (inactive) and 101% (inactive) in [16]; 93.4% (inactive) and 101% (inactive) in experiment [17]; 109% (inactive) and 98.6% (inactive) in experiment [18]. Besides, in [20], the growth was 15.5% (inactive) and 64.5% (inactive).

Consider `O=C(O)C1C(C(=O)O)C2(Cl)C(Cl)=C(Cl)C1(Cl)C2(Cl)Cl` (stereo not drawn), for which the growth is 105% (inactive) and 106% (inactive) in [1]; 103% (inactive) in experiment [2]; 82.3% (inactive) and 93.7% (inactive) in experiment [3]; 124% (inactive) and 100% (inactive) in experiment [4]; 97.7% (inactive) and 103% (inactive) in experiment [5]; 91.7% (inactive) and 101% (inactive) in experiment [6]. Besides, the growth in experiment [7] was 104% (inactive) and 116% (inactive); in experiment [8], 104% (inactive) and 102% (inactive); in experiment [9] it was 107% (inactive) and 98.1% (inactive); in [10] it was 108% (inactive); in [11], 108% (inactive) and 113% (inactive); in [12] it was 90.4% (inactive) and 118% (inactive). Moreover, the growth in [13] is 103% (inactive) and 101% (inactive); in [14], 73.1% (inactive) and 92.2% (inactive); in [15] it was 116% (inactive) and 107% (inactive); in experiment [16], 99.9% (inactive); in experiment [17], 116% (inactive); in [18] it was 102% (inactive) and 101% (inactive). Moreover, the growth in experiment [20] was 1.8% (active) and 114% (inactive).

For `CC[C@H](C)[C@H](NC(=O)CN(C)C)C(=O)N(C)[C@H](C[C@@H](OC(C)=O)c1nc(C(=O)NC23CC(C(=O)OC)(C2)C3)cs1)C(C)C`, the growth was 21.6% (inactive) in experiment [1]; -1.6% (active) in experiment [2]; 45.1% (inactive) in experiment [3]; 41.5% (inactive) in experiment [4]; 13.5% (inactive) in experiment [5]; 25.8% (inactive) in experiment [6]. In addition, the growth in experiment [7] was 12.6% (inactive); in experiment [8], 24.4% (inactive); in experiment [9], 19.7% (inactive); in experiment [10] it was 66.4% (inactive); in experiment [11], 37.5% (inactive); in experiment [12] it was 32.8% (inactive). The growth was 31.3% (inactive) in [13]; 50.1% (inactive) in experiment [14]; 43.5% (inactive) in experiment [15]; 46.9% (inactive) in experiment [16]; 51.6% (inactive) in experiment [17]; 9.1% (active) in experiment [18]. Besides, the growth in experiment [19] was -18.9% (active); in experiment [20], 6.24% (active).

As for `CC/C(Cc1ccccc1)=C(\c1ccc(OCCN2CCCC2)cc1)c1ccc(OC(=O)NCc2ccccc2)cc1`, the growth is -11.5% (active) in experiment [1]; -42.1% (active) in experiment [2]; 57.7% (inactive) in experiment [3]; 54.9% (inactive) in experiment [4]; 12.5% (inactive) in experiment [5]; 47.8% (inactive) in experiment [6]. Also, the growth in experiment [7] is 19.3% (inactive); in [8], -45.4% (active); in [9] it was 49.3% (inactive); in experiment [10], -60.3% (active); in experiment [11], 95.2% (inactive); in experiment [12] it was 66.9% (inactive). The growth in experiment [13] is 54.2% (inactive); in experiment [14], 33.8% (inactive); in experiment [15], 84.7% (inactive); in experiment [16], 63% (inactive); in experiment [17], 87.8% (inactive); in experiment [18] it was 74.1% (inactive). Further, the figures for the growth in experiment [19] and in [20] were -1.94% (active) and 33.7% (inactive), respectively.

For `C[C@@H]1C/C=C\C(=O)O[C@H](/C=C/C#C/C=C/C(C)(C)[C@@H](O)c2cccc(O)c2Br)[C@@H](C)/C=C/[C@H](C)C[C@H](OC(N)=O)C1`, the growth in experiment [1] was 2.46% (active); in experiment [2] it was 5.59% (active); in experiment [3], 32.7% (inactive); in [4] it was 53.6% (inactive); in experiment [5], 24.5% (inactive); in experiment [6] it was 33.5% (inactive). Besides, the growth in [7] was -61.5% (active); in experiment [8], -41.8% (active); in experiment [9], -2.94% (active); in experiment [10], 35.5% (inactive); in [11], 15.1% (inactive); in experiment [12], 22% (inactive). In addition, the growth in [13] was 36.4% (inactive); in [14], 3.1% (active); in [15], 43.5% (inactive); in [16] it was 35% (inactive); in experiment [17] it was 6.13% (active); in experiment [18] it was 41% (inactive). The growth was 3.08% (active) in [19] and 25.7% (inactive) in experiment [20].
